H9c2 protect: cardioprotection against H2O2-induced cell death, primary screen, uHTS, H9c2 cells, ATPLite luminescence | H9c2 cardiomyocytes, H2O2 injury protection, 2 h | protection from H2O2 cell death, % at 20 µM | 0.63% of 360,000 active | AID 588492, 2011;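 active = compounds giving at least 50% protection of heart cells from peroxide-induced death in the single-dose screen, raw or plate-pattern-corrected value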;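 also: 0% = DMSO wells with peroxide and 100% = DMSO wells without peroxide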
PfGluPho inh: PfG6PD enzyme inhibitors, primary screen, biochemical, fluorescence intensity, uHTS | PfGluPho enzyme, NADPH resazurin-diaphorase fluorescence | inhibition, % at 20 µM | 0.78% of 350,000 active;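 active = inhibition reaching at least a set limit at 20 µM in the primary screen, cut at about 59% in these data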;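 also: 0% = DMSO wells with substrate and 100% = DMSO wells lacking glucose-6-phosphate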
ALR H2O2 inh: inhibitors of human ALR sulfhydryl oxidase, primary screen, biochemical, H2O2 detection, HRP-luminol luminescence, single point; 3.8% of 290,000 active; FAD-linked sulfhydryl oxidase ALR (Homo sapiens), P55789; inhibition, % (test concentration not listed); purified ALR, DTT oxidation;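 active = mean replicate inhibition above about 79%, with every replicate also reaching it, limit read from the data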
Target sequence (P55789 whole entry, looked up): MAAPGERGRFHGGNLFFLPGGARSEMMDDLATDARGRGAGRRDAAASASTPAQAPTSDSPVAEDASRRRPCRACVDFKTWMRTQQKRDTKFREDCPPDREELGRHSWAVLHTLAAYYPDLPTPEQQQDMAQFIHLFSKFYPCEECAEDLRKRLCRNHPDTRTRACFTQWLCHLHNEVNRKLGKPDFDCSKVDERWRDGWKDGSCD
M18AAP inhibitor: PfM18AAP inhibitors, malaria aminopeptidase, primary screen, biochemical, QFRET, recombinant enzyme; M18 aspartyl aminopeptidase (Plasmodium falciparum 3D7); H-Glu-NHMec fluorogenic cleavage; inhibition, % at 7.35 µM; 1.2% of 290,000 active;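 active = inhibition above the campaign mean inhibition over all tested compounds plus 3 SD, cut at about 28% in these data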;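 also: 0% = plate median of test compound wells and 100% = 2 mM ZnCl2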
PHOSPHO1 inh: PubChem AID 1565 | Phosphoethanolamine/phosphocholine phosphatase (Homo sapiens), Q8TCT1 | recombinant PHOSPHO1, absorbance phosphatase assay | inhibition, % at 13.3 µM | 1.1% of 290,000 active; in the data active = inhibition above about 60%
Target sequence (Q8TCT1 whole entry, looked up): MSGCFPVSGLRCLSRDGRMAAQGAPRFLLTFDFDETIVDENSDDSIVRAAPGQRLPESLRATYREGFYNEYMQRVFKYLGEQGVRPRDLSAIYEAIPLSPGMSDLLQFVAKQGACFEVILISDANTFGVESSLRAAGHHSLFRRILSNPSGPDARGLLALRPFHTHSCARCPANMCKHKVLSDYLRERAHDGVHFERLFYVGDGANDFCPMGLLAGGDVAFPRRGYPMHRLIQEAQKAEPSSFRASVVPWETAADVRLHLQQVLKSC
Active calls of the source: *; / = no result given. This is a sample that favours compounds with a hit; in the whole collection about 5.6% have one here.

SMILES	H9c2 protect	PfGluPho inh	ALR H2O2 inh	M18AAP inhibitor	PHOSPHO1 inh
COc1ccc(Nc2cccc(Cl)c2)c(C(=O)O)c1	-8	-9	98*	2	-7
COc1ccc(C=O)cc1OC(=O)N1CCOCC1	0	-7	7	-4	9
COc1ccc2c(c1)N(C[C@H](C)CN(C)C)c1ccccc1S2	16	13	/	/	/
CCOC(=O)c1c(-c2ccccc2)c2cc(OC)ccc2n1CCCN(C)C	6	-5	/	-2	/
Cn1c2c(c3ccccc31)CCN(CCCCN1CCN(c3ccccc3)CC1)C2=O	-2	18	/	/	/
COc1ccc2[nH]c3c(c2c1)CCNC3c1ccc([N+](=O)[O-])o1 (stereo not given)	60*	52	65	-16	33
CCc1ccc(-c2nc(CN3CCC(C(=O)NCc4ccc(F)cc4)CC3)c(C)o2)cc1	-2	0	-6	-18	9
COc1ccccc1C1CCN(Cc2cccc(C(=O)N3CCC(O)CC3)c2)CC1	-2	-8	-15	-8	/
CC1=CC(=O)C=C(C)C1=NOC(=O)/C=C\c1ccccc1	-3	35	98*	14	-12
CC(=O)Nc1ccc(C(=O)NC(C)c2ccc(-n3ccnc3)cc2)cc1 (stereo not given)	-2	-8	-2	3	68*
CCOC(=O)c1c(NC(=O)CN(C)C)sc(C(=O)N(CC)CC)c1C	5	11	-5	0	33
CN(C)CCNc1ncnc2c1ncn2[C@H]1CN(CCc2ccccc2)C[C@@H](CO)O1	-5	/	/	/	/
CCC1=C/C(=C/c2sc3ccccc3[n+]2CC)CC(C)(C)C1	/	61*	-1	23	-3
c1ccc(SCCN2CCN(c3ccccc3)CC2)cc1	0	-11	98*	4	11
COc1ccc(-c2csc(Nc3ccc(S(=O)(=O)Nc4cc(C)on4)cc3)n2)cc1	0	-14	98*	14	21
COc1ccc(NS(=O)(=O)c2cccc(C(=O)NNC(=O)CNC(=O)c3cccc(C)c3)c2)cc1	0	-15	5	3	43
CC(OC(=O)Cc1n[nH]c(=O)c2ccccc12)C(=O)N(C)c1ccccc1 (stereo not given)	22	10	/	/	/
COc1cc(/C=C(\C#N)C(=O)Nc2ccccc2F)ccc1OCCN1CCOCC1	67*	-21	-1	-2	38
CN1C(=O)C(Cl)(Cl)C(=O)c2ccccc21	-3	44	/	38*	44
COc1cccc(NC(=O)CN(C)CC(=O)Nc2ccc(C)c(S(=O)(=O)N3CCOCC3)c2)c1	5	-7	/	/	/
Clc1cccc(-c2nnc3sc(-c4ccc5c(c4)OCO5)nn23)c1	/	/	/	/	75*
N#C/C(=C\c1ccc(-c2cccc([N+](=O)[O-])c2)o1)C(=O)Nc1nc(-c2cccs2)cs1	4	-13	2	10	5
CN(C)c1ccc(Nc2nc(N)c3ccccc3n2)cc1	-15	19	99*	-34	15
Cc1c(F)cccc1NC(=O)CCCCCC1NC(=O)NC1C (stereo not given)	2	-3	/	0	4
O=C(Nc1cccc(S(=O)(=O)NCc2ccco2)c1)c1cccc(Cl)c1	-5	-11	5	/	/
SMILES	H9c2 protect	PfGluPho inh	ALR H2O2 inh	M18AAP inhibitor	PHOSPHO1 inh
COc1ccc(OCc2nn3c(-c4ccco4)nnc3s2)cc1	40	3	-2	2	8
COc1ccc(NC(=O)c2sc3nc(N4CCCC4)c4c(c3c2N)CC(C)(C)OC4)c(OC)c1	-11	35	-6	4	28
COc1ccc(CCNC(=O)c2cc(-c3ccc(C)c(C)c3O)n[nH]2)cc1OC	13	-11	-3	2	0
CSc1nc2sc3c(c2c(=O)[nH]1)CCC3	52*	30	/	-2	0
COC(=O)c1ccc(Nc2cc(C)nc3ccccc23)cc1	-10	-6	-10	-2	-4
COc1cccc(C2c3c(C)nn(-c4ccc([N+](=O)[O-])cc4)c3N=C3C(=O)Nc4ccccc4N32)c1 (stereo not given)	56*	14	-1	0	15
Cc1ccc(C2C3CSCC=C3C(C#N)=C(N)C2(C#N)C#N)cc1 (stereo not given)	1	2	93*	9	-3
CN(C)CCCn1c(=O)n(Cc2ccco2)c(=O)c2c3c(sc21)CCCCC3	5	6	6	-13	8
CCCN1C(=O)/C(=C/c2ccccc2OCc2ccc(C(=O)O)cc2)NC1=S	2	-9	79*	3	-4
COc1ccccc1CNC(=O)c1ccc2c(=O)n3c(nc2c1)CCCCC3	15	16	-1	1	65*
Cc1onc(-c2ccccc2)c1C(=O)NC(=S)NNC(=O)c1ccc(O)cc1O	51*	-42	92*	30*	14
CC(=O)NC1C(=O)N(CCN2CCOCC2)c2ccc(Br)cc21 (stereo not given)	-2	19	/	30*	32
COc1ccc(-c2cc(NC=O)c3ncc(-c4cccc(C(C)=O)c4)n3c2)cc1	65*	/	/	/	/
Cc1ccc(S(=O)(=O)/N=C2/NC(=O)/C(=C\c3ccco3)S2)cc1	4	-10	11	4	26
COc1cccc(CNc2ccc(S(=O)(=O)N3CCCC3)cn2)c1	-5	15	-2	/	/
CCOC(=O)Cc1csc(NC(=O)CSC2=NCCS2)n1	-1	2	99*	1	34
CCOc1ccc(S(=O)(=O)Nc2nc3ccccc3nc2Cl)cc1	-2	-25	88*	-8	42
CCC1NC(=O)c2cc3ccccc3cc2-n2c1nc1ccc(OC)cc1c2=O (stereo not given)	0	8	/	/	/
COC(=O)CC1SC(=O)NC1=Nc1ccc(OC)cc1 (stereo not given)	-10	2	-7	12	3
O=C1C(N2CCOCC2)=Cc2cccc3cccc1c23	13	33	/	/	/
COc1ccc(C)cc1NC(=O)CCN1CCN(c2ccccc2)CC1	-5	-4	95*	-4	14
COc1ccc(C(=O)NC2CC2)cc1OC1CCN(Cc2ccccc2)CC1	12	-16	-3	9	47
COCc1cc(C)nc(OCC(=O)N/N=C/c2ccc(O)cc2)c1C#N	-1	-19	99*	0	1
C#CCSc1nnc(-c2ccc(OC)cc2)o1	-11	14	-4	-7	69*
CC1CCN(CC(=O)N2c3ccccc3CCc3ccccc32)CC1	1	-14	84*	-13	-42
O=C(CSc1nnc(CNC(=O)c2c(F)cccc2F)o1)NCc1ccccc1Cl	-1	-2	0	-17	43
Cc1scc(-c2n[nH]c(=S)n2C(C)c2ccccc2)c1C (stereo not given)	-5	44	83*	12	-2
CC(C)NS(=O)(=O)c1ccc2c3c(cccc13)CC2	-7	-3	-16	-9	57
O=C(O)/C=C/c1cn(Cc2ccccc2)nc1-c1ccccc1	-4	-17	3	-3	30
O=c1ncccn1C1OC(CO)C(O)C1O (stereo not given)	2	/	/	/	/

Assay outcomes as filed in PubChem.
